{
  "source": "the supplement of paper PMC10849652",
  "note": "The full data set covers some 7,900 targets. This sample favours those with a hit. About 0.6% of all pairs of compound and target were hits.",
  "data": [
    {"compound": "c1cn2cc(-c3ccc4cn[nH]c4c3)nc(Nc3ccc(N4CCOCC4)cc3)c2n1 [entospletinib]", "experiment": "log2 fold change, soluble protein after heating vs DMSO (PISA); higher = thermal stabilisation; K562 cells, 10 uM, 30 min; active = over 0.2 and 3.5 SD of the protein, either way, in both replicates (recomputed)", "procedure,_shortened": "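K562 cells at 2×10^6 cells/mL were treated with 10 μM compound for 30 min. Aliquots were heated for 3 min across 48°C-58°C, pooled, and extracted in PBS with 0.5% NP-40 at 4°C; soluble protein was the supernatant after 21,000xg for 90 min. Soluble protein was quantified by TMTpro 16plex LC-MS/MS with channel sums equalised, and reported as log2 fold change in thermal stability against DMSO controls, with values from duplicates.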", "values": [
      {"target": "PHKG2 (UniProt P15735)", "sequence (P15735 whole entry, looked up)": "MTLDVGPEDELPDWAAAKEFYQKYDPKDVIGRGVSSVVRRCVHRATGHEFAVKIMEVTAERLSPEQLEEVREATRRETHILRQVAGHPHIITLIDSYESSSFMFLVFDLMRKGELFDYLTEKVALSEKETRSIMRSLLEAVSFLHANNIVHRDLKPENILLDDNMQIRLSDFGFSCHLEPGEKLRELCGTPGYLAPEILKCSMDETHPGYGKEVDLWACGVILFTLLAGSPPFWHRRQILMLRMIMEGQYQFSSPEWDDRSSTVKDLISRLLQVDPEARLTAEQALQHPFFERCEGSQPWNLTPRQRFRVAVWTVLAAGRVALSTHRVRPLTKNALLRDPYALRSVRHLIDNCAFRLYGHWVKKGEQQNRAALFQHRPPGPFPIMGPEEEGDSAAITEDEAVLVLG", "log2 fold change": "-0.279 (active)"},
      {"target": "POLR2K (UniProt P53803)", "log2 fold change": "0.24 (inactive)"},
      {"target": "POTEI (UniProt P0CG38)", "sequence (P0CG38 whole entry, looked up)": "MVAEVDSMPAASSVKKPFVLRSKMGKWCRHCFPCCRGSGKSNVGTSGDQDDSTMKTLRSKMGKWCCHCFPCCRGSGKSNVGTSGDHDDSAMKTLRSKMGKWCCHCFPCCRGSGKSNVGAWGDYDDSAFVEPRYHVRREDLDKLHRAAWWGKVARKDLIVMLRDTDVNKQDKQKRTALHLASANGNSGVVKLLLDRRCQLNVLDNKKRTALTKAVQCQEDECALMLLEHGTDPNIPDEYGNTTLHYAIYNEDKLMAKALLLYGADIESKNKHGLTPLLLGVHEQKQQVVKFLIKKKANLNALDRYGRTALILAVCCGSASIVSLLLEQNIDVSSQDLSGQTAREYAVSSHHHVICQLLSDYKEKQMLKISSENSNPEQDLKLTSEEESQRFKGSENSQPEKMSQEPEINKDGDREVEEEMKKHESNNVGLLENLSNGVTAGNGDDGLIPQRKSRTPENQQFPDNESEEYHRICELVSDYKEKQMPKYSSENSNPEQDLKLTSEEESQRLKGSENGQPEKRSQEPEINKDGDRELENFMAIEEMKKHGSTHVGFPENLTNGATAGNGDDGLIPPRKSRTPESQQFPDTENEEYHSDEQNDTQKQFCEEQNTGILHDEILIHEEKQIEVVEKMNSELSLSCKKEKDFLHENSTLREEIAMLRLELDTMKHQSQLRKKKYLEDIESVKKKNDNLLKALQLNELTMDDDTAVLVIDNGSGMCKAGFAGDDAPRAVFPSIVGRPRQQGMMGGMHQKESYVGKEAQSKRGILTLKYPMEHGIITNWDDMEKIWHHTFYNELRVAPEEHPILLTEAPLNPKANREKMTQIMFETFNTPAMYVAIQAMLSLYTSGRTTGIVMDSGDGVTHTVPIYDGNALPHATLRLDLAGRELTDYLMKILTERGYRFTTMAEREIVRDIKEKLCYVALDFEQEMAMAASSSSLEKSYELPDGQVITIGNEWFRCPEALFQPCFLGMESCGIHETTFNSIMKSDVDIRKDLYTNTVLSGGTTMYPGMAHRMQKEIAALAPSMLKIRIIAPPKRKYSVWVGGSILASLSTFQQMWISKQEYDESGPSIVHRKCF", "log2 fold change": "-0.074 (inactive)"},
      {"target": "PCNX1 (UniProt Q96RV3)", "sequence (Q96RV3 whole entry, looked up)": "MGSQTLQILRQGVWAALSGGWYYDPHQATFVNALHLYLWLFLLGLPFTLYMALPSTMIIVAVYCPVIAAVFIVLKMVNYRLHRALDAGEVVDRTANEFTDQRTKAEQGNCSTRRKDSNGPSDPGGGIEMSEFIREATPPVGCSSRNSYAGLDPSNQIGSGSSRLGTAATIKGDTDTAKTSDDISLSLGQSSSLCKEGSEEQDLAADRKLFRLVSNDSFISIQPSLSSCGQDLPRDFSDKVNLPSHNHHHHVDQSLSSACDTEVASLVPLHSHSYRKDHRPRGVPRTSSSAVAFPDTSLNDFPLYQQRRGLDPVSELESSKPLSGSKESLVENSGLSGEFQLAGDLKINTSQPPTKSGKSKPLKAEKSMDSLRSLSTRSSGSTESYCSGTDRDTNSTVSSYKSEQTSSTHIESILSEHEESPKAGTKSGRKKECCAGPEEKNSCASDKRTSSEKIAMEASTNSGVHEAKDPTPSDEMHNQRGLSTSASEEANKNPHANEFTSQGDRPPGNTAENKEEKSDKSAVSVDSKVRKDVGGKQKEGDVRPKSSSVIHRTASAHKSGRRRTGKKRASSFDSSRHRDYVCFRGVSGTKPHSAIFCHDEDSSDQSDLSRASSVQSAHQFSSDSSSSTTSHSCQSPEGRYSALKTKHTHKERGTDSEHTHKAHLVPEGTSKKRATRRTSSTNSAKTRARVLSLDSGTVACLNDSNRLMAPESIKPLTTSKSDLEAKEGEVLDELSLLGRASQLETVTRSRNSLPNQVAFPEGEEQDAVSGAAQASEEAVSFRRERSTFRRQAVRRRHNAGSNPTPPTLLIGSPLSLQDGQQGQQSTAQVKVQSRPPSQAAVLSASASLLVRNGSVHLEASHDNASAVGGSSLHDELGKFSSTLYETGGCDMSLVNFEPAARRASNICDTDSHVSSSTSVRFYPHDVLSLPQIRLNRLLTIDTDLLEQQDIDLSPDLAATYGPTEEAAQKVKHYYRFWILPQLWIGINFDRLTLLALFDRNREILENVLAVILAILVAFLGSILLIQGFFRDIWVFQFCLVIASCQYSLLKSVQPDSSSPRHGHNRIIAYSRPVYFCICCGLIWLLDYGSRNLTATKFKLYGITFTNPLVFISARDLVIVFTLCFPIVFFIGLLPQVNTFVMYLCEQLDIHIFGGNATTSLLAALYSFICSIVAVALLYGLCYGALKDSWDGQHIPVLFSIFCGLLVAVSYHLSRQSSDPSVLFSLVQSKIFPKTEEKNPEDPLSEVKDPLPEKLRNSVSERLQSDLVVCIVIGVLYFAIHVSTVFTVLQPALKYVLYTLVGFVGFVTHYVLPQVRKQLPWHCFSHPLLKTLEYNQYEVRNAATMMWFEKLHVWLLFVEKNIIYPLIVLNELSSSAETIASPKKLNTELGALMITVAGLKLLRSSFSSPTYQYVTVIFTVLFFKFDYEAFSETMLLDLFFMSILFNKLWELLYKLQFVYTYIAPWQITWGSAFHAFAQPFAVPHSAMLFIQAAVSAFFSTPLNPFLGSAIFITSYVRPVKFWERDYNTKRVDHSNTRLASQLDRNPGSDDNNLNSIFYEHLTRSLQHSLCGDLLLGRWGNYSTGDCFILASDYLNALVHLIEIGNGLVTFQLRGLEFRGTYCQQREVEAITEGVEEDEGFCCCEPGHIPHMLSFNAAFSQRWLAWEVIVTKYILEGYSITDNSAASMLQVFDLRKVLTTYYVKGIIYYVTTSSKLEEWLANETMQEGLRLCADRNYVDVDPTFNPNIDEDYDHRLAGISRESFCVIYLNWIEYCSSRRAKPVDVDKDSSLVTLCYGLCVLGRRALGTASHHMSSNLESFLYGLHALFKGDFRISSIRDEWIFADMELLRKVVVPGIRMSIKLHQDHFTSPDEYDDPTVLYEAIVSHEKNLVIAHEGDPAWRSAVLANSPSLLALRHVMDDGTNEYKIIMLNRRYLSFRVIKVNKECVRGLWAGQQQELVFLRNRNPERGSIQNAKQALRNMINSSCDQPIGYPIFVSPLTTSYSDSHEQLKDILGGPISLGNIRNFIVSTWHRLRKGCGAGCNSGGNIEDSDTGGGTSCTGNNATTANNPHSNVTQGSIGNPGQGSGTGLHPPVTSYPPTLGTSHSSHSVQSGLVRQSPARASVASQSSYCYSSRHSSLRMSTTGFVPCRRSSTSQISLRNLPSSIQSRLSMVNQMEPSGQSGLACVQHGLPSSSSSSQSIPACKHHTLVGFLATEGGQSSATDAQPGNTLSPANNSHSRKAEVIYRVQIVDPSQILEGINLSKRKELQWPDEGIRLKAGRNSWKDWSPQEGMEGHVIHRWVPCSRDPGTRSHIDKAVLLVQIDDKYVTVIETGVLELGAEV", "log2 fold change": "0.179 (inactive)"},
      {"target": "PTMA (UniProt P06454)", "log2 fold change": "0.047 (inactive)"},
      {"target": "POGZ (UniProt Q7Z3K3)", "log2 fold change": "0.101 (inactive)"},
      {"target": "PRKAR2B (UniProt P31323)", "log2 fold change": "-0.166 (inactive)"},
      {"target": "PLD3 (UniProt Q8IV08)", "log2 fold change": "-0.01 (inactive)"},
      {"target": "POM121 (UniProt Q96HA1)", "sequence (Q96HA1 whole entry, looked up)": "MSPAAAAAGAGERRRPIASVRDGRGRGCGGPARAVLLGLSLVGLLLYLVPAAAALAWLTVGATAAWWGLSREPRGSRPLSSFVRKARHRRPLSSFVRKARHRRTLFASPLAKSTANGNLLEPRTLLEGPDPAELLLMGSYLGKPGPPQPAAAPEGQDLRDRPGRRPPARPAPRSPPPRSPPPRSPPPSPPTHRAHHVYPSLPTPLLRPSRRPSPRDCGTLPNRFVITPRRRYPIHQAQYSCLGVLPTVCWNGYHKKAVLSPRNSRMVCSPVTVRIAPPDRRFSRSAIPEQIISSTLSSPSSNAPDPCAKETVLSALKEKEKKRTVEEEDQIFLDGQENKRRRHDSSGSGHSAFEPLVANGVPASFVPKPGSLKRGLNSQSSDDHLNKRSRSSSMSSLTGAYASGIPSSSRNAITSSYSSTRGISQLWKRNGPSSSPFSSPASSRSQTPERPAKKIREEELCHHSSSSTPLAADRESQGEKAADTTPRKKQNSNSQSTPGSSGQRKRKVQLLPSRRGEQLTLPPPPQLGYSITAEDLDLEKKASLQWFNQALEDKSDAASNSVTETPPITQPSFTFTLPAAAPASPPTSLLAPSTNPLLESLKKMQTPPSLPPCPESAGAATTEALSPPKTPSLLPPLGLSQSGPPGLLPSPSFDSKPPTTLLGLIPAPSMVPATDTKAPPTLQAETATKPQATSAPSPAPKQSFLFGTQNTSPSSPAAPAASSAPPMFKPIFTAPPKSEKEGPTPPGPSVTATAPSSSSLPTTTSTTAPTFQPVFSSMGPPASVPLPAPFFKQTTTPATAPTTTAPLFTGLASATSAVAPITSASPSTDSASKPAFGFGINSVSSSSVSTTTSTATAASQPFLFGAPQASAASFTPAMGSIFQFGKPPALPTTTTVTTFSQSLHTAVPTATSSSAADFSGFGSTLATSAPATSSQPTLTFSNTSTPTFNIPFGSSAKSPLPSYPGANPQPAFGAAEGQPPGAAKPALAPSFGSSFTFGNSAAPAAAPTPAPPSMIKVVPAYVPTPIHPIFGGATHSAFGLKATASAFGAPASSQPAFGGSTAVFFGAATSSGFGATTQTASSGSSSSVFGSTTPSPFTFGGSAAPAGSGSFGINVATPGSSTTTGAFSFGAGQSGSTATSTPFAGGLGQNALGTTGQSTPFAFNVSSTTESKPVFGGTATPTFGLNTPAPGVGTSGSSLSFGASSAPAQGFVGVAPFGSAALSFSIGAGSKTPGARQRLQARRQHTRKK", "log2 fold change": "-0.051 (inactive)"},
      {"target": "POLR2B (UniProt P30876)", "log2 fold change": "0.193 (inactive)"},
      {"target": "PRKCB isoform 2 (UniProt P05771)", "log2 fold change": "-0.012 (inactive)"},
      {"target": "POLR2M (UniProt P0CAP2)", "log2 fold change": "-0.059 (inactive)"},
      {"target": "PTRH2 (UniProt Q9Y3E5)", "log2 fold change": "0.019 (inactive)"},
      {"target": "PIP4P2 (UniProt Q8N4L2)", "log2 fold change": "0.115 (inactive)"},
      {"target": "RAB11FIP1 (UniProt Q6WKZ4)", "log2 fold change": "-0.018 (inactive)"},
      {"target": "POMK (UniProt Q9H5K3)", "log2 fold change": "-0.293 (active)"},
      {"target": "PEX11B (UniProt O96011)", "log2 fold change": "-0.082 (inactive)"},
      {"target": "POLR2I (UniProt P36954)", "log2 fold change": "0.306 (inactive)"},
      {"target": "PCF11 (UniProt O94913)", "log2 fold change": "-0.745 (active)"},
      {"target": "PRMT7 (UniProt Q9NVM4)", "log2 fold change": "0.055 (inactive)"},
      {"target": "PRG4 (UniProt Q92954)", "log2 fold change": "-0.006 (inactive)"},
      {"target": "PIP4P1 isoform 2 (UniProt Q86T03)", "log2 fold change": "0.028 (inactive)"},
      {"target": "PIKFYVE (UniProt Q9Y2I7)", "log2 fold change": "0.003 (inactive)"}
    ]}
  ]
}
